Compound activity as filed in PubChem BioAssay.
Rows were chosen to be rich in hits. Some 19% of all compounds tested hit in one or more screens of this group.
ASM inhibitor: Inhibitors of Secretory Acid Sphingomyelinase (S-ASM): qHTS | placental ASM, HMU-PC fluorogenic substrate, 60 min | Potency, µM (top dose mostly 57.5 µM), actives largely listed as inhibitors | 0.006% of 340,000 active | AID 504937, 2011
Target sequence (P17405 47-631 limits assumed): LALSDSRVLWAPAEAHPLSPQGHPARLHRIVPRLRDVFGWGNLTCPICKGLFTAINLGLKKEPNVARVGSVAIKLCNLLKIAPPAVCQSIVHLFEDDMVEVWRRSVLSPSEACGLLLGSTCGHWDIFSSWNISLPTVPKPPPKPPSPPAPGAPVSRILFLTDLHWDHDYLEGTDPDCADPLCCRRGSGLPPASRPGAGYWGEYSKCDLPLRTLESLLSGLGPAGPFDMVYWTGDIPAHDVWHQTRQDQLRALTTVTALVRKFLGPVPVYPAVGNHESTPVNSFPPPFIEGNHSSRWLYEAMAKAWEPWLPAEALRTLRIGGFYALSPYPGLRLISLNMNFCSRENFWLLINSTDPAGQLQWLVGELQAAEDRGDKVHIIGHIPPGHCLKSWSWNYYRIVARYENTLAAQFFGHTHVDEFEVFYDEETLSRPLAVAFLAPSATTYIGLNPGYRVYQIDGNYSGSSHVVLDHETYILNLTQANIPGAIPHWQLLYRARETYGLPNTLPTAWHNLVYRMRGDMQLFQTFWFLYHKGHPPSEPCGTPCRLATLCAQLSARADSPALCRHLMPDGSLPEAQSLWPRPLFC
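qHTS format. ASM enzyme prepared from human placenta hydrolyses the fluorogenic substrate HMU-PC0 (9 uM final) over 60 min at 37 °C after a 10 min compound preincubation.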
TGFb SMAD3 inh: qHTS for Inhibitors of TGF-b. HepG2 CAGA-GFP TGF-b/SMAD3 reporter, GFP fluorescence, 18 h; TGF-beta stimulated, 500 pg/mL final. Potency, µM (highest dose often 46.1 µM), most hits filed as inhibitors. 1.2% of 410,000 active; note: nearly all actives have a fitted effect of over 65% in size
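Smad-responsive CAGA-GFP expression was quantified in HEPG2 cells exposed to compounds and 500 pg/mL final TGF-beta for 18 h at 37 degrees C; unstimulated wells defined full inhibition.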
DT40 TDP1 no CPT: qHTS for Inhibitors of human tyrosyl-DNA phosphodiesterase 1 (TDP1): qHTS in cells in absence of CPT; DT40 Tdp1-/- hTDP1 cells, no CPT, ATP luminescence, 48 h; AID 686978, 2013; 15% of 420,000 active; Potency, µM (doses to about 46.2 µM), hits mostly inhibitors; note: nearly all actives have a fitted effect of over 55% in size
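Luminescent ATP content (CellTiter-Glo) served as the growth readout. Knockout chicken DT40 cells expressing human TDP1 were exposed to compounds without camptothecin for a minimum 48 hr at 37 °C.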
TDP1 cell CPT: qHTS for Inhibitors of human tyrosyl-DNA phosphodiesterase 1 (TDP1): qHTS in cells in presence of CPT; Potency, µM (titrated, usually from 46.2 µM), actives largely listed as inhibitors; 12% of 420,000 active; chicken DT40 Tdp1-/-;hTDP1 cells + 20 nM CPT, ATP luminescence, 48 h; note: nearly all actives have a fitted effect of over 55% in size
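Chicken DT40 Tdp1-/- cells stably complemented with human TDP1 were seeded at 400 cells/well in medium containing 20 nM camptothecin, exposed to pin-transferred compounds, and grown at 37 °C for at least 48 hr. Viability was read as ATP luminescence.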
HepG2 viability: qHTS for Inhibitors of TGF-b: Cytotox Counterscreen; Potency, µM (titrated, usually from 46.1 µM), usual class: cytotoxic; AID 588856, 2011; 0.76% of 410,000 active; HepG2 CAGA-GFP viability, ATP luminescence, 18 h
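HepG2 CAGA-GFP cells (1000/well, DMEM with 1% FBS) received compound, then TGF-beta at 500 pg/mL final, and were incubated 18 hours at 37 degrees C. Viability was read by CellTiter-Glo luminescence. Media-only wells were set as complete cell-killing and DMSO as no toxicity.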
IL-1B inflam inh: qHTS for Inhibitors of Inflammasome Signaling: IL-1-beta AlphaLISA Primary Screen | AID 743279, 2014 | activity change, % at 57.5 µM | 4.7% of 360,000 active | THP-1 LPS/ATP IL-1B secretion, AlphaLISA, 16 h; hits give low values; in the data active = activity change below about -50%; inconclusive = mostly about -30% to -49%
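Secreted IL-1B measured by AlphaLISA bead assay after 16 h compound exposure of THP-1 cells; compounds (final up to 57.5 uM) added 1 h before LPS (250 ng/mL) and ATP (1.25 mM) stimulation; lower signal means less secretion.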
Numbers stand for hits; 0 = inactive; ? = inconclusive; - = not tested or not shown; ! = not active in a repeat. Unless noted, calls come from the whole dose curve; as a rule, active = well fitted curve in the direction sought with a large enough effect; inconclusive = small, poorly fitted or top-dose-only effect, or another doubt; inactive = no such curve, though single readings can be large; an effect the other way counts as inactive or inconclusive.

SMILES | ASM inhibitor | TGFb SMAD3 inh | DT40 TDP1 no CPT | TDP1 cell CPT | HepG2 viability | IL-1B inflam inh
COc1ccc(N2C(=O)NC(=O)/C(=C\c3ccc([N+](=O)[O-])s3)C2=O)cc1 | 0 | ? | ? | 13µM | 0 | ?
N#CC1=C(N)Oc2cc(O)ccc2C1c1ccc2c(c1)OCO2 (stereo unspecified) | 0 | 0 | 0 | 0 | 0 | 0
CCC(=NCc1cc(OC)cc(OC)c1)c1c(O)n(C)c(=O)n(C)c1=O | 0 | 0 | 8.9µM | 10µM | 0 | 0
C[C@]12CCC3C(CC[C@H]4C[C@@H](O)CC[C@]34C)[C@@H]1CCC2=O (stereo partly specified) | - | - | 29.9µM | 26.6µM | - | -
CCOc1ccc(-c2nc(CSCC(=O)NCCc3ccc(OCC)c(OCC)c3)c(C)o2)cc1 | - | 0 | 16µM | 15µM | 0 | -
CCCCCCCSc1cc(OC)c(CCNC)cc1OC | 0 | ? | 14.6µM | ? | 0 | -78.8
CCOC(=O)c1c(C)n(Cc2ccccc2)c2ccc(OCC(O)Cn3nc(C)nc3C)cc12 (stereo unspecified) | 0 | 0 | ? | ? | 0 | ?
CCOc1ccc(NC(=O)C2C3c4ccccc4C(c4ccccc43)C2C(=O)O)cc1 (stereo unspecified) | 0 | 0 | 0 | 0 | 0 | 0
CC[n+]1c(-c2ccccc2)c2cc(N)ccc2c2ccc(N)cc21 | 0 | ? | 0.15µM | 0.16µM | 0 | -99
CN(C)CCNC(=O)c1cccn(Cc2cc(C(F)(F)F)cc(C(F)(F)F)c2)c1=O | 0 | 0 | 0 | 0 | 0 | ?
COC(=O)C(O)(c1ccc(NC(=S)NC(=O)c2ccc(Cl)cc2Cl)c(C)c1)C(F)(F)F (stereo unspecified) | 0 | ? | 21µM | ? | 0 | 0
CC(=O)O[C@H]1C[C@H](O[C@H]2[C@@H](O)C[C@H](O[C@H]3[C@@H](O)C[C@H](O[C@H]4CC[C@@]5(C)[C@H](CC[C@@H]6[C@@H]5C[C@@H](O)[C@]5(C)[C@@H](C7=CC(=O)OC7)CC[C@]65O)C4)O[C@@H]3C)O[C@@H]2C)O[C@H](C)[C@H]1O[C@@H]1O[C@H](CO)[C@@H](O)[C@H](O)[C@H]1O | - | - | 0.34µM | 0.38µM | - | -
Cc1ccc(-c2nc3ccccc3c(=O)n2-n2cccc2)cc1 | 0 | 0 | 12µM | 16µM | 0 | 0
CCNC(=O)C1CCCN(Cc2cc(C(F)(F)F)ccc2Cl)CC1 (stereo unspecified) | - | 0 | ? | 25.9µM | 0 | 0
CC(C)CN1CCCC2(CCN(C(=O)Oc3ccccc3)CC2)C1 | - | - | 0 | 0 | - | -
O=c1c2ccccc2nc(-c2ccc(-c3ccccc3)cc2)n1-c1ccncc1 | 0 | ? | 21µM | ? | 0 | 0
COc1cc(CCN)cc(OC)c1OC | - | - | 0 | 0 | - | -
O=C(O)CCCCCCNC1c2ccccc2CCc2ccccc21 | - | - | 0 | 0 | - | -
O=C(NC1CCCCCC1)c1ccc[nH]c1=S | 0 | ? | 0 | 0 | 0 | 0
O=S1(=O)N(Cc2ccccc2)CCCN1Cc1ccc(F)cc1Cl | - | 0 | ? | ? | 0 | -
O=c1[nH]c(=S)n(C2CC2)c(O)c1C=Nc1cccc(C(F)(F)F)c1 | 0 | 0 | ? | ? | 0 | 0
COc1cc(C(=O)NCCSc2c(-c3ccccc3)[nH]c3ccccc23)cc(OC)c1OC | - | ? | 8.2µM | 8.2µM | 0 | -
CCN(CC)CCSc1nc2ccccc2c(=O)n1-c1ccc(Cl)cc1 | - | 0 | 20.6µM | 7.31µM | 0 | -
N[C@@H](Cn1ccc(=O)n(Cc2ccc(C(=O)O)cc2)c1=O)C(=O)O | - | - | 0 | 0 | - | -
CCN(CC)Cc1cc(Nc2ccnc3cc(Cl)ccc23)ccc1O | 0 | 0 | 23µM! | 16µM! | 0 | -77!
SMILES | ASM inhibitor | TGFb SMAD3 inh | DT40 TDP1 no CPT | TDP1 cell CPT | HepG2 viability | IL-1B inflam inh
c1cnc2c(c1)ncn2C1CCNCC1 | - | 0 | 0 | ? | 0 | -
O=C(Cc1cc(=O)oc2cc(O)ccc12)NN=Cc1ccc(N(CCCl)CCCl)cc1 | 0 | 0 | ? | ? | 0 | 0
N#Cc1cc2c(nc1SCC(=O)Nc1ccc(Cl)c(C(F)(F)F)c1)C1CCN2CC1 | - | ? | 12µM | 21µM | 0 | -
CC(=O)OC1CC[C@]2(C#N)[C@H]3CC[C@]4(C)[C@H](C5C=CC(=O)O5)CCC4(O)C3CCC2(O)C1 (stereo partly specified) | 0 | 0 | ? | ? | 10µM | 0
C=C1[C@@H](O)C2C=CC[C@H](C)C(=O)[C@@](C)(O)C=C[C@@H](OC(C)=O)[C@@]23C(=O)N[C@H](Cc2ccccc2)[C@@H]3[C@@H]1C (stereo partly specified) | - | - | 0.24µM | 0.27µM | - | -
N#CC(C#N)=NNc1ccc([N+](=O)[O-])cc1 | 0 | ? | 23.1µM | 20.6µM | 0 | -90.6
CCCCn1c(N)c(C(=O)OCCOC)c2nc3ccccc3nc21 | 0 | 0 | 0 | 0 | 0 | -
C=CCN=C=S | - | - | 0 | 0 | - | -
Cc1ccccc1C(=O)Nc1sc2c(c1C(=O)O)CCC(C(C)(C)C)C2 (stereo unspecified) | - | 0 | 4.6µM | 10µM | 0 | -
O=C(Cc1ccccc1)Oc1ccccc1N1C(=O)CCC1=O | 0 | 0 | 0 | 0 | 0 | 0
COc1ccccc1N1C(=O)NC(=O)/C(=C\c2cnn(-c3ccccc3)c2)C1=O | 0 | ? | ? | ? | 0 | -89.7
O=C1NC(=O)N(Cc2ccc(F)cc2)C(=O)/C1=C\c1ccc([N+](=O)[O-])s1 | 0 | ? | 8.2µM | 13µM | 0 | 0
CCCCCn1cc(C(=O)C(=O)N2CCOCC2)c2ccccc21 | 0 | 0 | 0 | 0 | 0 | 0
CC[C@@H](O)C[C@H]1CCC[C@@]2(C[C@@H]3OC(=O)/C=C/[C@@](C)(O)[C@@H](O)[C@H](C)[C@@H](O)[C@H](OC4CCC(N(C)C)C(C)O4)[C@@H](O)[C@](C)(O)CCCCC/C=C/[C@@H]4CC(C)(C)O[C@@]4(O)C[C@H](O2)[C@H]3C)O1 (stereo partly specified) | 0 | 0 | 0.146µM | 0.0164µM | 0 | -56.2
Cc1ccc2c(c1)C(c1ccccc1)=NCC(=O)N2C | 0 | 0 | 0 | 0 | 0 | 0
Cc1cccc(-n2c(/C=C/c3ccccn3)nc3ccccc3c2=O)c1 | 0 | 0 | ? | 23µM | 0 | -52
COc1ccc(-n2c(C)nc3ccccc3c2=O)c([N+](=O)[O-])c1 | 0 | 0 | ? | 0 | 0 | 0
COc1ccc(CN2C(=O)NC(=O)/C(=C\c3cc(OC)c(OC)c(OC)c3)C2=O)cc1 | 0 | 0 | ? | 18.4µM | 0 | 0
O=c1[nH]cc(F)c(=O)[nH]1 | 0 | 0 | 16µM | 18µM | 0 | 0
CCCCCCC[n+]1ccc(-c2cc[n+](CCCCCCC)cc2)cc1 | 0 | 0 | 0.65µM | 0.65µM | 0 | 0
CCOCCCn1c(N)c(C(=O)Nc2sc3c(c2C(=O)OC)CCCC3)c2nc3ccccc3nc21 | 0 | 0 | 21µM | 21µM | 0 | 0
